The values below come from PubChem BioAssay.

Unmarked numbers belong to inactive results.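 Rule for the calls, unless noted: active = Her2 level under about 52% in both replicate screens, with viability over 70% of control (limit read from the data); inconclusive = Her2 under the limit in one screen only, or viability under 70%; inactive = Her2 level above the set limit.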

The target of the first assay is Receptor tyrosine-protein kinase erbB-2 (Homo sapiens) (UniProt P04626). The assay can be described thus: Her2 expression decrease, cell viability multiplex – SKBR3 breast tumor cells, AlphaScreen, ATP viability, primary screen (AID 461).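 Note: lower value means less Her2 protein in the cells.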 The following applies: 18-24 h, at 10 µM, hits give low values.
Receptor tyrosine-protein kinase erbB-2 (Homo sapiens), sequence (P04626 whole entry, looked up): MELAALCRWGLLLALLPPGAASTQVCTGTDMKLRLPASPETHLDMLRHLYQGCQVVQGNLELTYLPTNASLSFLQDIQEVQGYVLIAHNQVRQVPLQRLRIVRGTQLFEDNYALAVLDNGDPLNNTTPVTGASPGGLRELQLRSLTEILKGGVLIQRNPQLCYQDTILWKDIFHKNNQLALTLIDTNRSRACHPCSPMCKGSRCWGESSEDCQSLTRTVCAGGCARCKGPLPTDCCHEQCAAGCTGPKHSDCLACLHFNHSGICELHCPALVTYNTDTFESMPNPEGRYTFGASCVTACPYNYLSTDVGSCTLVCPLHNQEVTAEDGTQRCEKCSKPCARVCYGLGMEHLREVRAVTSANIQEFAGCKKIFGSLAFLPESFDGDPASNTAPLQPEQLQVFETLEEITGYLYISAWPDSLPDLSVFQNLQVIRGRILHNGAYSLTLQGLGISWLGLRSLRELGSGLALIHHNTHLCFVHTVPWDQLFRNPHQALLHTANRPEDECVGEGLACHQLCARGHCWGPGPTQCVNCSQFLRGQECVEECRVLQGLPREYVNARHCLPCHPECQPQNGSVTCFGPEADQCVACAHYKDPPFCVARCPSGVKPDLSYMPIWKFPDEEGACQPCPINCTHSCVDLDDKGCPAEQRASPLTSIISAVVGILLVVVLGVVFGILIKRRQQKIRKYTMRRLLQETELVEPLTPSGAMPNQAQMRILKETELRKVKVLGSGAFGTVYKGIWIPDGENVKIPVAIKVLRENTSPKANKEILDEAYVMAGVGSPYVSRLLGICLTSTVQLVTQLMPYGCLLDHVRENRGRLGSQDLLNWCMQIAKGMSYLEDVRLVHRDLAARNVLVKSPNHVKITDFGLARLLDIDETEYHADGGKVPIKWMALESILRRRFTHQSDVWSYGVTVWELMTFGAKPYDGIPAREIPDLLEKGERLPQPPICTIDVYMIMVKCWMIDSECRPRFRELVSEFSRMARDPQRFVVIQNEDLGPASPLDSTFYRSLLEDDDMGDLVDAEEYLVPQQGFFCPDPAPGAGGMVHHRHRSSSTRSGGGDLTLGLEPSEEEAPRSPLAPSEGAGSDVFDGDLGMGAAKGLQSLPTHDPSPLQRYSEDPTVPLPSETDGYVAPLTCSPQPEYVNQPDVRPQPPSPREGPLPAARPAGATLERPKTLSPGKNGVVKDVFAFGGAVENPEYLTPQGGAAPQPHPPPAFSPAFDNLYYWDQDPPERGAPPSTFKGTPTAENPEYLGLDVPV
For `CCOC(=O)c1cccc(NC(=O)CSc2nc3ccccc3c(=O)n2CC)c1`, the Her2 level is 79%.

Take `Cc1cc(C)n(-c2nc3nonc3nc2-n2nc(C)cc2C)n1`: the Her2 level is 83%.

For `COc1ccc(C)cc1S(=O)(=O)N(CC(=O)O)c1ccccc1`, the Her2 level was 114%.

As for `COc1cc(OC)cc(C(=O)N2CCN(C(=O)c3ccc(OC)c(OC)c3)CC2)c1`, the Her2 level is 104%.

Turning to `Cc1cccc(-c2nc(CN3CCCC(C(=O)NC4CCCC4)C3)c(C)o2)c1` (stereo not given), the Her2 level is 86.5%.

`CCOc1ccccc1OCC(=O)Nc1nnc(COC)s1`: the Her2 level was 103%.

Take `CC(=O)OCC1OC(c2ccccc2)C(OC(C)=O)C(OC(C)=O)C1OC(C)=O` (stereo not given): the Her2 level was 94.5%.

Consider `COc1ccc(-c2nnc(SCC(=O)Nc3ccc(Cl)cc3)n2C)cc1`, for which the Her2 level was 104%.

`Cc1sc2c(c1C)CN(C1CC(C)(C)NC(C)(C)C1)CN2C(=O)c1ccco1`: the Her2 level is 80.5%.

On to `C=C(c1cccc2ccccc12)P(=O)(O)O`, for which the Her2 level is 99.5%.

Turning to `CS(=O)(=O)C1=C(O)C(=O)N(c2ccccc2)C1c1ccccc1` (stereo not given), the Her2 level is 106%.

`CCCN1CCN(CCCNC(=O)C2CCCN(c3nc4ccc(OCC)cc4s3)C2)CC1` (stereo not given): the Her2 level is 118%.

Consider `CC(=O)Nc1ccc(Cl)cc1C(=O)O`, for which the Her2 level was 97.5%.

`Cc1nc2ccccc2c2c1C(=O)N(CCC1=CCCCC1)C2=O`: the Her2 level is 87%.

Regarding `COc1ccc(-c2noc(-c3ccccc3C(=O)NCc3ccco3)n2)cc1`, the Her2 level is 104%.

For `COc1cccc(OC)c1C(=O)Nc1ccc(CN2CCCCC2)cc1`, the Her2 level is 84%.

On to `CCOC(=O)C1=C(C)N=C2SCCC(=O)N2C1c1cc(Br)ccc1OC` (stereo not given), for which the Her2 level was 91%.

Consider `Cc1ccc2cc3cc(C(=O)N4CC(C)CC(C)C4)oc3nc2c1` (stereo not given), for which the Her2 level was 78.5%.

`COC(=O)C1=C(C)OC(N)=C(C#N)C1c1c(C)nn(-c2ccccc2)c1Cl` (stereo not given): the Her2 level is 118%.

Consider `COCC(=O)N(Cc1cc2cc(OC)ccc2[nH]c1=O)c1ccccc1`, for which the Her2 level was 112%.

`O=C(COc1ccccc1)N1CCN(C(=O)c2cccc(F)c2)CC1`: the Her2 level was 90%.

On to `O=C(CCCCC(=O)NCc1cccs1)NCc1cccs1`, for which the Her2 level is 106%.

In the case of `Cc1ccc(Cn2c(C(=O)NCCCN3CCOCC3)cc3sccc32)cc1`, the Her2 level is 76.5%.

Turning to `CCC(=O)N1CCNC(=O)C1CC(=O)Nc1ccc(C)c(Cl)c1` (stereo not given), the Her2 level was 122%.

Take `O=C1CSC(c2cn(-c3ccccc3)nc2-c2ccccc2)N1Cc1ccco1` (stereo not given): the Her2 level was 110%.

In the case of `COc1ccc(-c2cc(C(=O)Nc3ccc(C)cc3)no2)cc1`, the Her2 level was 114%.

As for `CCn1nnc(NC(=O)c2cc3ccccc3o2)n1`, the Her2 level was 103%.

Consider `O=C(NCC(=O)N(c1cnc2ccccc2c1)C(C(=O)NC1CCCC1)c1ccncc1)c1ccco1` (stereo not given), for which the Her2 level is 94%.

As to `CCOC(=O)Nc1ccc(OC)cc1S(=O)(=O)N1CCCCC1`, the Her2 level is 93%.

With `CCN(CC)CCN1C(=O)C(=O)/C(=C(/O)c2c(C)[nH]c(C(=O)OC)c2C)C1c1ccccc1OC` (stereo not given), the Her2 level was 117%.

In the case of `Cc1cc(Nc2ccccc2)n(CCC#N)n1`, the Her2 level is 84.5%.

In the case of `Cc1cc(C)n(-c2nc3c(c(=O)n(Cc4ccc(Cl)c(Cl)c4)c(=O)n3C)n2C)n1`, the Her2 level was 99%.

For the molecule `CCN(Cc1cc2cc(OC)ccc2[nH]c1=O)C(=O)Cc1ccc(OC)cc1`, the Her2 level was 87.5%.

Consider `COc1cccc(CNC(=O)C2CCN(C(=O)N(C)C)CC2)c1`, for which the Her2 level was 118%.

For the molecule `CCSc1cc(C2C(C(=O)OC)=C(C)NC3=C2C(=O)CCC3)c(C)o1` (stereo not given), the Her2 level is 90%.

For the molecule `Cc1ccc2nc(NC(=O)C3CCCN(S(=O)(=O)c4cnc[nH]4)C3)sc2c1` (stereo not given), the Her2 level was 92%.

`C=CCn1c(SCc2ccc(C#N)cc2)nnc1-c1cccc(Cl)c1`: the Her2 level was 86%.

`C=CCn1c(SCC(=O)Nc2ccccc2OC)nnc1-c1ccco1`: the Her2 level was 89.5%.

In the case of `COCCNC(=O)C(c1ccc(O)cc1)N(Cc1ccco1)C(=O)CCC(=O)Nc1nccs1` (stereo not given), the Her2 level is 104%.

Turning to `Cc1cc(C)c(OCC(=O)Nc2ccc3c(c2)OCO3)cc1C`, the Her2 level is 116%.

Tested on in the next assay: not listed separately
The assay can be described thus: reduced viability of SK-BR-3 breast cancer cells – cell-based, 24 h, human, pilot screen (AID 572;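 active = viability at or below 10% of carrier control in both of two separate runs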;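 note: compound exposure lasted between 18 and 24 h rather than exactly 24 h; 100% = carrier-treated control wells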). The following applies: SK-BR-3 viability, CellTiter-Glo luminescence, at 10 µM, hits give low values.
In the case of `CCOC(=O)c1cccc(NC(=O)CSc2nc3ccccc3c(=O)n2CC)c1`, the viability was 87%.

For the molecule `Cc1cc(C)n(-c2nc3nonc3nc2-n2nc(C)cc2C)n1`, the viability was 91.5%.

Consider `COc1ccc(C)cc1S(=O)(=O)N(CC(=O)O)c1ccccc1`, for which the viability was 118%.

In the case of `COc1cc(OC)cc(C(=O)N2CCN(C(=O)c3ccc(OC)c(OC)c3)CC2)c1`, the viability was 100%.

Take `Cc1cccc(-c2nc(CN3CCCC(C(=O)NC4CCCC4)C3)c(C)o2)c1` (stereo not given): the viability is 86%.

Turning to `CCOc1ccccc1OCC(=O)Nc1nnc(COC)s1`, the viability is 89%.

Consider `CC(=O)OCC1OC(c2ccccc2)C(OC(C)=O)C(OC(C)=O)C1OC(C)=O` (stereo not given), for which the viability was 90%.

Consider `COc1ccc(-c2nnc(SCC(=O)Nc3ccc(Cl)cc3)n2C)cc1`, for which the viability was 82.5%.

On to `Cc1sc2c(c1C)CN(C1CC(C)(C)NC(C)(C)C1)CN2C(=O)c1ccco1`, for which the viability was 86.5%.

Take `C=C(c1cccc2ccccc12)P(=O)(O)O`: the viability was 116%.

As for `CS(=O)(=O)C1=C(O)C(=O)N(c2ccccc2)C1c1ccccc1` (stereo not given), the viability was 109%.

As for `CCCN1CCN(CCCNC(=O)C2CCCN(c3nc4ccc(OCC)cc4s3)C2)CC1` (stereo not given), the viability is 85.5%.

For `CC(=O)Nc1ccc(Cl)cc1C(=O)O`, the viability is 96.5%.

Regarding `Cc1nc2ccccc2c2c1C(=O)N(CCC1=CCCCC1)C2=O`, the viability is 83.5%.

Turning to `COc1ccc(-c2noc(-c3ccccc3C(=O)NCc3ccco3)n2)cc1`, the viability is 93%.

Turning to `COc1cccc(OC)c1C(=O)Nc1ccc(CN2CCCCC2)cc1`, the viability was 98.5%.

In the case of `CCOC(=O)C1=C(C)N=C2SCCC(=O)N2C1c1cc(Br)ccc1OC` (stereo not given), the viability was 94.5%.

Consider `Cc1ccc2cc3cc(C(=O)N4CC(C)CC(C)C4)oc3nc2c1` (stereo not given), for which the viability was 108%.

`COC(=O)C1=C(C)OC(N)=C(C#N)C1c1c(C)nn(-c2ccccc2)c1Cl` (stereo not given): the viability is 89%.

For the molecule `COCC(=O)N(Cc1cc2cc(OC)ccc2[nH]c1=O)c1ccccc1`, the viability was 104%.

In the case of `O=C(COc1ccccc1)N1CCN(C(=O)c2cccc(F)c2)CC1`, the viability is 112%.

As for `O=C(CCCCC(=O)NCc1cccs1)NCc1cccs1`, the viability is 95.5%.

Turning to `Cc1ccc(Cn2c(C(=O)NCCCN3CCOCC3)cc3sccc32)cc1`, the viability was 84.5%.

On to `CCC(=O)N1CCNC(=O)C1CC(=O)Nc1ccc(C)c(Cl)c1` (stereo not given), for which the viability is 97%.

Regarding `O=C1CSC(c2cn(-c3ccccc3)nc2-c2ccccc2)N1Cc1ccco1` (stereo not given), the viability is 97%.

In the case of `COc1ccc(-c2cc(C(=O)Nc3ccc(C)cc3)no2)cc1`, the viability was 121%.

For the molecule `CCn1nnc(NC(=O)c2cc3ccccc3o2)n1`, the viability was 103%.

`O=C(NCC(=O)N(c1cnc2ccccc2c1)C(C(=O)NC1CCCC1)c1ccncc1)c1ccco1` (stereo not given): the viability is 86%.

As to `CCOC(=O)Nc1ccc(OC)cc1S(=O)(=O)N1CCCCC1`, the viability is 88.5%.

Regarding `CCN(CC)CCN1C(=O)C(=O)/C(=C(/O)c2c(C)[nH]c(C(=O)OC)c2C)C1c1ccccc1OC` (stereo not given), the viability was 104%.

Consider `Cc1cc(Nc2ccccc2)n(CCC#N)n1`, for which the viability was 83.5%.

For the molecule `Cc1cc(C)n(-c2nc3c(c(=O)n(Cc4ccc(Cl)c(Cl)c4)c(=O)n3C)n2C)n1`, the viability is 103%.

On to `CCN(Cc1cc2cc(OC)ccc2[nH]c1=O)C(=O)Cc1ccc(OC)cc1`, for which the viability is 91%.

In the case of `COc1cccc(CNC(=O)C2CCN(C(=O)N(C)C)CC2)c1`, the viability is 97.5%.

As for `CCSc1cc(C2C(C(=O)OC)=C(C)NC3=C2C(=O)CCC3)c(C)o1` (stereo not given), the viability was 79%.

As for `Cc1ccc2nc(NC(=O)C3CCCN(S(=O)(=O)c4cnc[nH]4)C3)sc2c1` (stereo not given), the viability was 96.5%.

In the case of `C=CCn1c(SCc2ccc(C#N)cc2)nnc1-c1cccc(Cl)c1`, the viability is 95.5%.

For `C=CCn1c(SCC(=O)Nc2ccccc2OC)nnc1-c1ccco1`, the viability was 95%.

As to `COCCNC(=O)C(c1ccc(O)cc1)N(Cc1ccco1)C(=O)CCC(=O)Nc1nccs1` (stereo not given), the viability was 81.5%.

Take `Cc1cc(C)c(OCC(=O)Nc2ccc3c(c2)OCO3)cc1C`: the viability was 106%.
